Data taken from PubChem BioAssay AID1159580 (chemical genetic matrix, 2015).
Hit rate of the full screen: of about 5,500 compounds, about 2,000 (36%) were called active. Another 18% or so got no clear call; they are omitted. No stated cut-off is given here; in the data, active means normalized growth mostly below about 0.91 (no sharp cut-off); inconclusive means no clear call, values can overlap the other calls; inactive means mostly above about 0.92. The list shows a part of the results.

Experiment: chemical genetic growth profiling, strain panel (AID 1159580);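 further: tested at 20 µM; growth read once vehicle control cultures reached saturation at 30 °C; 1 = growth at the plate median or of vehicle wells; lower values mean less growth of the strain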
Conditions: growth OD

Measured: normalized growth

CC(C)NCC(O)c1ccc2ccccc2c1 (stereo not drawn)
inactive: S. cerevisiae deletion strains, locus YJR066W, strain TOR1, active compounds read low 0.936 | S. cerevisiae deletion strains, locus YJR075W, strain HOC1, active compounds read low 1.02 | S. cerevisiae deletion strains, locus YKL009W, strain mrt4, active compounds read low 0.998 | S. cerevisiae deletion strains, locus YKL068W, active compounds read low 0.997 | S. cerevisiae deletion strains, locus YKL085W, strain MDH1 (second series), active compounds read low 0.996 | S. cerevisiae deletion strains, locus YKL085W, strain MDH1, active compounds read low 0.996 | S. cerevisiae deletion strains, locus YKL160W, strain elf1, active compounds read low 0.994 | S. cerevisiae deletion strains, locus YKR001C, strain vps1, active compounds read low 1.03 | S. cerevisiae deletion strains, locus YKR026C, strain gcn3, active compounds read low 1 | S. cerevisiae deletion strains, locus YKR091W, strain srl3, active compounds read low 1 | S. cerevisiae deletion strains, locus YLL001W, strain dnm1, active compounds read low 1 | S. cerevisiae deletion strains, locus YLL026W, active compounds read low 0.998 | S. cerevisiae deletion strains, locus YLL041C, strain sdh2, active compounds read low 0.998 | S. cerevisiae deletion strains, locus YLR027C, strain aat2, active compounds read low 1 | S. cerevisiae deletion strains, locus YLR039C, strain RIC1, active compounds read low 1.04 | S. cerevisiae deletion strains, locus YLR058C, strain SHM2, active compounds read low 1.01 | S. cerevisiae deletion strains, locus YLR102C, strain apc9, active compounds read low 0.988 | S. cerevisiae deletion strains, locus YLR113W, strain HOG1, active compounds read low 1.05 | S. cerevisiae deletion strains, locus YLR221C, strain rsa3, active compounds read low 1.02 | S. cerevisiae deletion strains, locus YLR258W, strain gsy2, active compounds read low 0.996 | S. cerevisiae deletion strains, locus YLR262C, strain YPT6 (second series), active compounds read low 0.984 | S. cerevisiae deletion strains, locus YLR262C, strain YPT6, active compounds read low 1.07 | S. cerevisiae deletion strains, locus YLR268W, strain sec22, active compounds read low 0.989 | S. cerevisiae deletion strains, locus YLR320W, strain mms22, active compounds read low 1.01 | S. cerevisiae deletion strains, locus YLR330W, strain CHS5, active compounds read low 1.01 | S. cerevisiae deletion strains, locus YLR342W, strain FKS1 (second series), active compounds read low 1.03 | S. cerevisiae deletion strains, locus YLR342W, strain FKS1, active compounds read low 0.999 | S. cerevisiae deletion strains, locus YLR357W, strain rsc2, active compounds read low 0.984 | S. cerevisiae deletion strains, locus YLR370C, strain arc18, active compounds read low 1.02 | S. cerevisiae deletion strains, locus YLR371W, strain rom2, active compounds read low 0.989 | S. cerevisiae deletion strains, locus YLR384C, strain iki3, active compounds read low 1 | S. cerevisiae deletion strains, locus YLR418C, strain cdc73, active compounds read low 0.997 | S. cerevisiae deletion strains, locus YML016C, strain PPZ1, active compounds read low 1 | S. cerevisiae deletion strains, locus YML032C, strain rad52, active compounds read low 1.01 | S. cerevisiae deletion strains, locus YML120C, strain ndi1, active compounds read low 0.991 | S. cerevisiae deletion strains, locus YML124C, strain tub3, active compounds read low 0.991 | S. cerevisiae deletion strains, locus YMR058W, strain fet3, active compounds read low 1 | S. cerevisiae deletion strains, locus YMR078C, strain ctf18, active compounds read low 0.998 | S. cerevisiae deletion strains, locus YMR125W, strain sto1, active compounds read low 0.982 | S. cerevisiae deletion strains, locus YMR129W, active compounds read low 0.98 | S. cerevisiae deletion strains, locus YMR205C, strain PFK2, active compounds read low 0.981 | S. cerevisiae deletion strains, locus YMR223W, strain ubp8, active compounds read low 0.997 | S. cerevisiae deletion strains, locus YMR231W, strain pep5, active compounds read low 1 | S. cerevisiae deletion strains, locus YMR307W, strain GAS1, active compounds read low 1.06 | S. cerevisiae deletion strains, locus YNL067W, strain RPL9B, active compounds read low 1.04 | S. cerevisiae deletion strains, locus YNL071W, strain lat1, active compounds read low 1 | S. cerevisiae deletion strains, locus YNL153C, strain GIM3, active compounds read low 1.05 | S. cerevisiae deletion strains, locus YNL183C, strain NPR1, active compounds read low 0.968 | S. cerevisiae deletion strains, locus YNL209W, strain ssb2, active compounds read low 1 | S. cerevisiae deletion strains, locus YNL233W, strain BNI4, active compounds read low 1.04 | S. cerevisiae deletion strains, locus YNL248C, strain rpa49, active compounds read low 0.998 | S. cerevisiae deletion strains, locus YNL250W, strain rad50, active compounds read low 0.992 | S. cerevisiae deletion strains, locus YNL271C, strain bni1, active compounds read low 1.01 | S. cerevisiae deletion strains, locus YNL298W, strain CLA4, active compounds read low 1 | S. cerevisiae deletion strains, locus YNL307C, strain MCK1, active compounds read low 0.994 | S. cerevisiae deletion strains, locus YNL322C, strain KRE1 (second series), active compounds read low 1 | S. cerevisiae deletion strains, locus YNL322C, strain KRE1, active compounds read low 1.01 | S. cerevisiae deletion strains, locus YNR049C, strain mso1, active compounds read low 0.999 | S. cerevisiae deletion strains, locus YNR052C, strain pop2, active compounds read low 0.997 | S. cerevisiae deletion strains, locus YOL012C, strain htz1 1.41 | S. cerevisiae deletion strains, locus YOL147C, strain pex11, active compounds read low 1 | S. cerevisiae deletion strains, locus YOR001W, strain rrp6, active compounds read low 1 | S. cerevisiae deletion strains, locus YOR061W, strain CKA2, active compounds read low 1.01 | S. cerevisiae deletion strains, locus YOR069W, strain VPS5, active compounds read low 1.01 | S. cerevisiae deletion strains, locus YOR070C, strain gyp1, active compounds read low 1 | S. cerevisiae deletion strains, locus YOR080W, strain dia2, active compounds read low 0.998 | S. cerevisiae deletion strains, locus YOR083W, strain WHI5, active compounds read low 0.991 | S. cerevisiae deletion strains, locus YOR106W, strain vam3, active compounds read low 1.04 | S. cerevisiae deletion strains, locus YOR136W, strain idh2, active compounds read low 0.997 | S. cerevisiae deletion strains, locus YOR144C, strain elg1, active compounds read low 0.99 | S. cerevisiae deletion strains, locus YOR184W, strain ser1, active compounds read low 0.978 | S. cerevisiae deletion strains, locus YOR231W, strain MKK1, active compounds read low 1.06 | S. cerevisiae deletion strains, locus YOR265W, strain rbl2, active compounds read low 0.99 | S. cerevisiae deletion strains, locus YOR270C, strain vph1, active compounds read low 1.02 | S. cerevisiae deletion strains, locus YOR290C, strain snf2, active compounds read low 0.993 | S. cerevisiae deletion strains, locus YOR316C, strain cot1, active compounds read low 0.992 | S. cerevisiae deletion strains, locus YPL051W, strain arl3, active compounds read low 1.01 | S. cerevisiae deletion strains, locus YPL055C, strain LGE1, active compounds read low 1.06 | S. cerevisiae deletion strains, locus YPL078C, strain atp4, active compounds read low 1.01 | S. cerevisiae deletion strains, locus YPL106C, strain sse1, active compounds read low 0.983 | S. cerevisiae deletion strains, locus YPL240C, strain hsp82, active compounds read low 0.997 | S. cerevisiae deletion strains, locus YPL256C, strain CLN2, active compounds read low 1.02 | S. cerevisiae deletion strains, locus YPR119W, strain clb2, active compounds read low 0.99 | S. cerevisiae deletion strains, locus YPR141C, strain kar3, active compounds read low 0.994 | S. cerevisiae deletion strains, locus YPR163C, strain tif3, active compounds read low 0.99 | S. cerevisiae deletion strains, locus YPR167C, strain met16, active compounds read low 0.989 | S. cerevisiae deletion strains, strain wtn01, active compounds read low 1.03 | S. cerevisiae strains, strain wild type, active compounds read low 1.01
